Sampled rows, rich in hits. Any-hit rate of the full collection: about 1.3%.
Bcl-xL primary – inhibitors of human Bcl-xL; GST-Bcl-xL / FITC-Bim BH3 peptide fluorescence polarization; inhibition, % at 10.9 µM; Q07817; 320,000 tested, 0.7% active;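 active = inhibition above the mean of all tested compounds plus 3 SD, cutoff set per campaign, cut at about 30% in these data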;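 note: inhibitors lower millipolarization by displacing the labeled peptide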
Target sequence (Q07817 whole entry, looked up): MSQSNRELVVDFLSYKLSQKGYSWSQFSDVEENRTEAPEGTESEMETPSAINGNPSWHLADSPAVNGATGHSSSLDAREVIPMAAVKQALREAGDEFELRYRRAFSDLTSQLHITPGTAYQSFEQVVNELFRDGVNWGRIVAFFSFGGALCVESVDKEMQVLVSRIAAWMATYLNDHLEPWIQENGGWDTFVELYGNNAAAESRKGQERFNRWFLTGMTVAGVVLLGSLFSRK
MEX-5 binding – C. elegans MEX-5 TCR-2 RNA binding activity. Q9XUB2. MEX-5/FITC-TCR2 RNA binding, fluorescence polarization; stronger effect = lower value. activity score (negative = inhibition of binding), % at 10 µM. 300,000 tested, 0.38% active. AID 1832;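 active = inhibition past about -25% in most replicates, and total fluorescence under double the plate's negative control median, limit read from the data; inconclusive = replicates evenly split on the limit, or fluorescence at least double controls; inactive = too little inhibition in most replicates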
EBV gp42 inh – EBV gp42 inhibition; Q1HVG2; Fluorescence polarization binding assay, mP read-out; inhibition, % (tested at 21.74 µM); 220,000 tested, 0.42% active; in the data active = inhibition above about 50%
Target sequence (Q1HVG2 whole entry, looked up): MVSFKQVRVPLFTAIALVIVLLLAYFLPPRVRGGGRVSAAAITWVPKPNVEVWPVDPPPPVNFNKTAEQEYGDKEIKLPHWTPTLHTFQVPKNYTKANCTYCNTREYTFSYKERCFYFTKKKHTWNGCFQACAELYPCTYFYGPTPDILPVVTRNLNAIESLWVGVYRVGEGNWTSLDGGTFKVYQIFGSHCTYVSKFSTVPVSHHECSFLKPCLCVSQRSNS
eLon inh – inhibitors of E. coli Lon protease; P0A9M0; purified E. coli Lon protease, fluorescence polarization; inhibition, % at 7.94 µM; 360,000 tested, 0.42% active; in the data active = inhibition above about 13%, passing the limit was not always enough
GLD-1 RNA inh – GLD-1-TGE RNA interaction inhibition (C. elegans); purified GLD-1 + fluorescein TGE RNA, fluorescence polarization; inhibition, % at 5.96 µM; 320,000 tested, 0.44% active;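 active = percent inhibition above a per-plate cutoff, the plate mean of test compounds plus 3 SD, cut at about 30% in these data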
Each line names hits and unclear results; the compound was inactive in the other large screens.

O=C(O)CCCN1C(=O)/C(=C/C=C/c2ccco2)SC1=S	Bcl-xL primary 46.5
CCC1=[N+](C)CCn2c(C)ccc21	none
Cc1cccn2c(=O)c3cc(C#N)c(=NC(=O)c4ccccc4)n(Cc4ccco4)c3nc12	Bcl-xL primary 34.7 (no result: EBV gp42 inh)
CN(CCO)c1nc(N)c(C#N)c(CC#N)c1C#N	none
O=C(CNc1cccc(S(=O)(=O)N2CCCC2)c1)Nc1cccc(C(F)(F)F)c1	none (no result: Bcl-xL primary, MEX-5 binding, EBV gp42 inh)
O=C1CCNc2cc3ccccc3cc21	Bcl-xL primary 112.1, GLD-1 RNA inh 56.7
COc1ccc(NC(=O)c2sc3nc(-c4cccnc4)ccc3c2N)cc1	Bcl-xL primary 108, MEX-5 binding -55, EBV gp42 inh 84, GLD-1 RNA inh 69
COc1cc2c(cc1OC)CN(c1ccc(-c3ccccc3OC)nn1)CC2	Bcl-xL primary 54.1
Cc1nn2cnnc2c(C)c1Cc1ccc(Cl)cc1	none (no result: EBV gp42 inh)
COc1cc(-c2cc(=O)c3ccc(O)cc3o2)cc(OC)c1OC	none (no result: Bcl-xL primary, MEX-5 binding, EBV gp42 inh, GLD-1 RNA inh)
O=C1CCC(=O)N1c1nc2n(n1)C(c1ccccc1)C=C(c1ccc(Br)cc1)N2 (configuration not stated)	EBV gp42 inh 50.9
COc1ccccc1-c1nc2s/c(=C\c3cccs3)c(=O)n2n1	none
Cc1ccc(S(=O)(=O)N2CCOC23CCN(C(=O)C(=O)NCc2ccccc2)CC3)cc1	none (no result: EBV gp42 inh)
CC1=C(C#N)C(=O)NC(=O)/C1=C/c1ccc(-c2ccc(S(N)(=O)=O)cc2)o1	MEX-5 binding -33
CC(C)(C)OC(=O)NCCCCC1=CC2=CC(=O)C(C)(OC(=O)c3ccco3)C(=O)C2=CO1 (configuration not stated)	GLD-1 RNA inh 49 (no result: EBV gp42 inh, eLon inh)
COc1ccc(S(=O)(=O)Nc2c(C)n(C)n(-c3ccccc3)c2=O)cc1C(=O)O	none (no result: Bcl-xL primary, EBV gp42 inh, GLD-1 RNA inh)
COCCN(C(=O)Cc1ccc(S(=O)(=O)N2CCOCC2)s1)c1c(N)n(CC(C)C)c(=O)[nH]c1=O	none (no result: Bcl-xL primary, MEX-5 binding, EBV gp42 inh, GLD-1 RNA inh)
O=C(c1cccnc1)N1CCC(Oc2ccc(C(=O)N3CCCC(O)C3)cc2)CC1 (configuration not stated)	none
CC(C)C1CC(CCN)(Cc2ccccc2)CCO1 (configuration not stated)	none
O=C(N/N=C/c1ccc(-c2cccc([N+](=O)[O-])c2)o1)c1ccc([N+](=O)[O-])cc1	MEX-5 binding -35
O=C(CSc1ccc(Br)cc1)Nc1ccccc1N1CCOCC1	none (no result: EBV gp42 inh)
Cc1ccc(/C=C2/Sc3ccc(C(=O)N4CCN(C)CC4)cc3NC2=O)cc1	Bcl-xL primary 36.9 (no result: EBV gp42 inh)
N=C1/C(=C\c2ccc(-c3cccc(C(=O)O)c3)o2)C(=O)N=C2SC=C(c3ccccc3)N12	EBV gp42 inh 82
Cc1ccc2nc(Cc3ccc(N)cc3)[nH]c2c1	none
COc1ccc(N2CC(C(=O)N3CCN(c4ccccc4)CC3)CC2=O)cc1 (configuration not stated)	none (no result: EBV gp42 inh)
COCC(C)N1C(=O)Cc2c1nc(N)c1c(N)nc(N3CCN(c4ccccc4F)CC3)c(C#N)c21 (configuration not stated)	none
CCCC(=O)c1c(NCCO)cc(C)oc1=O	none
O=C(Nc1cccc(S(=O)(=O)N2CCCCC2)c1)C1CC(=O)N(c2ccc3c(c2)OCCO3)C1 (configuration not stated)	none (no result: EBV gp42 inh)
Nn1c(Cc2ccccc2F)nnc1SCC(=O)N1CC(=O)Nc2ccccc21	EBV gp42 inh 60.0
Cc1cccc(N2CCN(C(=S)c3ccc4c(c3)OCO4)CC2)c1	none (no result: Bcl-xL primary, MEX-5 binding, EBV gp42 inh, GLD-1 RNA inh)
CC1(C)Cc2c(C#N)c(N3CCN(C(=O)c4ccccc4Cl)CC3)nc(-c3ccco3)c2CS1	Bcl-xL primary 33
CCC1=NN2C(=N)/C(=C\c3cccn3-c3cccc(Cl)c3)C(=O)N=C2S1	none
O=C1CC(C(=O)Nc2ccc(O)c(C(=O)O)c2)C(c2ccccc2)O1 (configuration not stated)	none
O=C(OCC(=O)N1CCN(C(=O)c2ccco2)CC1)c1cccc(F)c1	none (no result: MEX-5 binding, EBV gp42 inh)
CCCCC(Sc1nc(N)c(NC(=O)c2ccc(OCC)cc2)c(=O)[nH]1)C(=O)O (configuration not stated)	none
COc1cccc(/C=N/NC(=O)c2ccncc2)c1OC(=O)c1ccc(Br)cc1	Bcl-xL primary 34 (no result: EBV gp42 inh)
CCCCC(Sc1nc(N)c(NC(=O)c2ccco2)c(=O)[nH]1)C(=O)O (configuration not stated)	Bcl-xL primary 31.1 (no result: EBV gp42 inh)
Cc1c(N2C(=O)c3ccc4c5c(ccc(c35)C2=O)CC4)c(=O)n(-c2ccccc2)n1C	EBV gp42 inh 79
O=C1NC(=S)S/C1=C/c1ccc(N2CCOCC2)o1	Bcl-xL primary 46.8, MEX-5 binding inconclusive
CCN(CC)c1ccc(C=Nc2cc(C)ccc2C)c(O)c1	none

High-throughput results deposited in PubChem BioAssay by several laboratories.
